Assay results reported in PubChem BioAssay.
Active and inactive are the calls of the source. Unless noted, no rule for the calls is given here.

Key:
[1] = system: Wnt5a (protein binding on small-molecule microarray); test: small molecules binding Wnt5a protein – biophysical, small-molecule microarray, 635/667 nm fluorescence, primary screen (AID 1142); details: 635 nm fluorescence, higher = more signal;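 also: fluorescence read at 667 nm with signal to noise per printed feature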
[2] = ATP-based viability of Huh7 replicon cells – cell-based, CellTiter-Glo luminescence, basal, 48 h, cytotoxicity control for HCV replication inhibitor project, primary screen (AID 1143); details: higher = more signal, called active from +8 up or from −8 down;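 also: Huh7 hepatoma cells carrying a hepatitis C replication reporter with no stimulus; test concentration not given here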
[3] = Pseudomonas biofilm growth suppression – PAO1 strain, BacTiter-Glo luminescence, LB-PBS, primary screen (AID 1144); details: P. aeruginosa PAO1 biofilm, 12 h, higher = more signal
[4] = basal CRE-LacZ reporter activity in PC12 – cell-based, unstimulated, primary screen (AID 1145); details: no forskolin, luminescence, 4.5 h, higher = more signal, called active from +8 up or from −8 down
[5] = forskolin-driven CRE-LacZ activity in PC12 – cell-based, CRE-LacZ reporter, forskolin-stimulated, primary screen (AID 1146); details: luminescence, 4.5 h, higher = more signal, called active from +8 up or from −8 down;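 also: PC12 cells with 6xCRE LacZ reporter stimulated by forskolin 10 µM; beta-galactosidase reporter signal reflecting CREB driven transcription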
[6] = target: Streptavidin (Streptomyces avidinii) (UniProt P22629); test: compounds binding control protein streptavidin – biophysical, small-molecule microarray, 635/667 nm fluorescence, artefact control for SMM compound annotation, primary screen (AID 1147); details: higher = more signal;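 also: signal reflects streptavidin binding to arrayed compounds as a control protein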
Sequence of Streptavidin (Streptomyces avidinii) (P22629 whole entry, looked up): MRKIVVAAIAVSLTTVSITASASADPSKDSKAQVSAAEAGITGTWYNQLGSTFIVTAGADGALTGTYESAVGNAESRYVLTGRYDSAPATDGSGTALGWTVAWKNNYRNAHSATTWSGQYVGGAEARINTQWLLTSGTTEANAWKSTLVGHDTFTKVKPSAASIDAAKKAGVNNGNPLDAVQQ

[7] = probe aInhba binding on compound microarray – biochemical, small-molecule microarray, 635/667 nm fluorescence, primary screen (AID 1148); details: higher = more signal;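 also: score merges 667nm spot fluorescence with signal-to-noise for antibody binding to printed compounds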
[8] = target: Torsin-1A (Homo sapiens) (UniProt O14656); test: TOR1A wild-type binding on microarray – cell lysate, small-molecule microarray, lysate, 635/667 nm, primary screen (AID 1149); details: COS7 hTOR1A-WT lysate, 635 nm fluorescence, higher = more signal
Sequence of Torsin-1A (Homo sapiens) (O14656 whole entry, looked up): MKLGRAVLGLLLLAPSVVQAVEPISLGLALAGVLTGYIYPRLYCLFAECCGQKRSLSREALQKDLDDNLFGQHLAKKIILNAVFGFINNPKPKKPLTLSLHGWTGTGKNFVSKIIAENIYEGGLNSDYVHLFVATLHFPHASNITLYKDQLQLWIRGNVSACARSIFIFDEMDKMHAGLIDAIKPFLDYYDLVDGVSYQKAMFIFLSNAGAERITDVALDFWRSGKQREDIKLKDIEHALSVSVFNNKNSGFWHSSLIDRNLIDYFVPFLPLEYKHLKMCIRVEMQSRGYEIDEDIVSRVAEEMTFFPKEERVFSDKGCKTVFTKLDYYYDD

[9] = target: Torsin-1A (Homo sapiens) (UniProt O14656); test: torsin A mutant lysate binding on microarrays – cell lysate, small-molecule microarray, COS7 lysate, 635/667 nm fluorescence, primary screen (AID 1150); details: COS7 hTOR1A mutant lysate, 635 nm fluorescence, higher = more signal;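 also: score pools 667 nm emission and signal to noise measuring lysate protein binding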
[10] = system: Sonic hedgehog protein (Shh); test: Sonic hedgehog microarray binding compounds – biochemical, small-molecule microarray, 635/667 nm fluorescence, primary screen (AID 1151); details: 635 nm fluorescence, higher = more signal;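 also: Shh protein binding to compounds spotted on small-molecule microarray slides; score combines spot fluorescence intensity with signal-to-noise across triplicate slides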
[11] = optical density shifts of acrAB sulA E. coli – strain DRC41, OD650, 48 h, E. coli filamentation inducer project, primary screen (AID 1152); details: higher = more signal, called active from +8 up or from −8 down;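 also: E. coli MC1000 strain DRC41 lacking acrAB efflux pump and sulA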
[12] = probe aLefty1 binding on compound microarray – biochemical, small-molecule microarray, 635/667 nm fluorescence, primary screen (AID 1153); details: higher = more signal;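 also: score merges spot fluorescence with signal-to-noise ratio from the scanned slide images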
[13] = plasmodial surface anion channel blockers, osmotic lysis – cell-based, P. falciparum Indochina, OD700, 1 h, primary screen (AID 1154); details: P. falciparum Indochina infected RBC osmotic lysis, higher = more signal, called active from +8 up or from −8 down
[14] = plasmodial surface anion channel blockers, osmotic lysis – cell-based, P. falciparum Indochina, OD700, 2 h, primary screen (AID 1155);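 also: lysis reports solute entry through the parasite surface anion channel PSAC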; details: P. falciparum Indochina infected erythrocytes, higher = more signal, called active from +8 up or from −8 down
[15] = changes in parasitized red cell lysis, either direction – P. falciparum Indochina, OD700, 3 h, PSAC antagonist project, primary screen (AID 1156); details: P. falciparum-infected erythrocytes, osmotic lysis, higher = more signal, called active from +8 up or from −8 down
[16] = plasmodial surface anion channel blockers, osmotic lysis – cell-based, P. falciparum Indochina, OD700, 18 h, primary screen (AID 1157); details: P. falciparum Indochina infected erythrocytes, osmotic lysis OD700, 18 h; higher = more signal, called active from +8 up or from −8 down
[17] = S6 kinase pathway phospho-S6 level changes – cell-based, A549, cytoblot, luminescence, serum-stimulated, primary screen (AID 1158); details: 5 h, higher = more signal;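 also: serum-stimulated A549 lung adenocarcinoma cells; signal is phosphorylated S6 detected by cytoblot immunostaining with HRP secondary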
[18] = target: NADPH oxidase 2 (Homo sapiens) (UniProt P04839); test: compounds shifting NOX2 Amplex Red fluorescence – cell-based, HEK293-NOX2, PMA-stimulated, NOX inhibitor project, primary screen (AID 1159); details: 45 min, higher = more signal, called active from +8 up or from −8 down; also: test concentration not given here
Sequence of NADPH oxidase 2 (Homo sapiens) (P04839 whole entry, looked up): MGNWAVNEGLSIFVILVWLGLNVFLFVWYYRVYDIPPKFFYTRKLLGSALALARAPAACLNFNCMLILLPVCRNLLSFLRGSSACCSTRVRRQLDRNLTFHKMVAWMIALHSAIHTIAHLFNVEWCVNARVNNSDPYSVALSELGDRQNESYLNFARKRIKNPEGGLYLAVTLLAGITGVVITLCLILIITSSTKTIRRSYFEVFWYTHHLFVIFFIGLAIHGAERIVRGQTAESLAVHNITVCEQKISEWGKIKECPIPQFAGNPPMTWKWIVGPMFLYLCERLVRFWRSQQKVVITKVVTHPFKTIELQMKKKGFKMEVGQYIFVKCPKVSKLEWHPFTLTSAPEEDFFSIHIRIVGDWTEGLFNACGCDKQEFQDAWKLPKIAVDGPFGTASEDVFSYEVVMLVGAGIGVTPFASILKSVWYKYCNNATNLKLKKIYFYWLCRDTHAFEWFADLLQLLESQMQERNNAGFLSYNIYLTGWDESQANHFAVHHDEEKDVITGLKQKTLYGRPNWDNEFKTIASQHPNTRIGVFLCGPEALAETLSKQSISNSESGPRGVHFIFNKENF

[19] = target: NADPH oxidase 4 (Homo sapiens) (UniProt Q9NPH5); test: compounds shifting NOX4 Amplex Red fluorescence – cell-based, HEK293-NOX4, tetracycline-induced, NOX inhibitor project, primary screen (AID 1160); details: HEK293-NOX4, Amplex Red H2O2 fluorescence, 45 min; higher = more signal, called active from +8 up or from −8 down
Sequence of NADPH oxidase 4 (Homo sapiens) (Q9NPH5 whole entry, looked up): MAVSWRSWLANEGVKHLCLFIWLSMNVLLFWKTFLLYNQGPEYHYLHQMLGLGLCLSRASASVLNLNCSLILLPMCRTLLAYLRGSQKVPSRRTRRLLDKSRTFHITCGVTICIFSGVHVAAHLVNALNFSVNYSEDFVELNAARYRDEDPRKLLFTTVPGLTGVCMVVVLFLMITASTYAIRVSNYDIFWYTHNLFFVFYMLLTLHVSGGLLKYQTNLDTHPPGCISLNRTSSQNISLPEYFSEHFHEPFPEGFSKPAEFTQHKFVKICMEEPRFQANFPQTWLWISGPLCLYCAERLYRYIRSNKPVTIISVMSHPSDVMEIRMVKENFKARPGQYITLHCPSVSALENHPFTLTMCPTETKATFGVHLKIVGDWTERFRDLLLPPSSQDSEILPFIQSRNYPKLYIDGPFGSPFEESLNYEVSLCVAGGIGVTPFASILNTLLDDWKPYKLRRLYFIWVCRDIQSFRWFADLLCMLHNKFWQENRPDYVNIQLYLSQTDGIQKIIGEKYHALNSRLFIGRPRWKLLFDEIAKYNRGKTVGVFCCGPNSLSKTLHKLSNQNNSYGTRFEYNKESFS

[20] = target: NADPH oxidase 5 (Homo sapiens) (UniProt Q96PH1); test: compounds shifting NOX5 Amplex Red fluorescence – cell-based, HEK293-NOX5, NOX inhibitor project, primary screen (AID 1161); details: HEK293-NOX5, ionomycin, 45 min, higher = more signal
Sequence of NADPH oxidase 5 (Homo sapiens) (Q96PH1 whole entry, looked up): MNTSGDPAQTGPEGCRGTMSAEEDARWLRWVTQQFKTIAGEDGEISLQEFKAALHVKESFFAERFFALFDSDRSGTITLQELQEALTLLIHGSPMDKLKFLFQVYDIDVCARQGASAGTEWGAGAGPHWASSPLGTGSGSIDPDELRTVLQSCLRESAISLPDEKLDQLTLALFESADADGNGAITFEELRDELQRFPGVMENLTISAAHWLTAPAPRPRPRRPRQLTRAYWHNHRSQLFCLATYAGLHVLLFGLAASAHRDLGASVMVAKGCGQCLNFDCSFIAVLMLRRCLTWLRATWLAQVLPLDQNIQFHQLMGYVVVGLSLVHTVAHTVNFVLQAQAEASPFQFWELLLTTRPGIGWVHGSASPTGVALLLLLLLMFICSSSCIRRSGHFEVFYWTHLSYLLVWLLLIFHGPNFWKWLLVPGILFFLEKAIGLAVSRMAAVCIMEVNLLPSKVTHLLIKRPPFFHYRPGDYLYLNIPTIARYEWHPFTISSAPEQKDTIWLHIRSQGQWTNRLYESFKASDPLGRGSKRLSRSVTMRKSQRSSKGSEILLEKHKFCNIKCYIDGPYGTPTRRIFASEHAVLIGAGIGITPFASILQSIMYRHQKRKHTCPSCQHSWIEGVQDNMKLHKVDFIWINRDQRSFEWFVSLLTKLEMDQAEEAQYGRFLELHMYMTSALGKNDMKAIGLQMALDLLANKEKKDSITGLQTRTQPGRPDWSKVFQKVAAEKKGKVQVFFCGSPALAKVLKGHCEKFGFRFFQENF

Compound	composite z-score [1]	z-score [2]	z-score [3]	z-score [4]	z-score [5]	composite z-score [6]	composite z-score [7]	composite z-score [8]	composite z-score [9]	composite z-score [10]	z-score [11]	composite z-score [12]	z-score [13]	z-score [14]	z-score [15]	z-score [16]	z-score [17]	z-score [18]	z-score [19]	z-score [20]
CO[C@H]1O[C@H](CO)[C@@H](OC(=O)Nc2ccc(Oc3ccccc3)cc2)[C@H](OC(=O)Nc2ccccc2-c2ccccc2)[C@@H]1OC(=O)Nc1ccccc1-c1ccccc1	0.58	-4.64 (inactive)	-0.935 (inactive)	-0.198 (inactive)	-0.355 (inactive)	0.819	0.588	-0.21	0.408	0.74	0.963 (inactive)	0.361	0.484 (inactive)	1.04 (inactive)	0.228 (inactive)	0.766 (inactive)	0.322	2.06 (inactive)	0.707 (inactive)	0.356
COCCOC(=O)N1C(=O)[C@@]2(c3cc(C#CC4(O)CCCCCC4)ccc31)[C@H](C(N)=O)[C@H]1C(=O)O[C@H](c3ccccc3)[C@H](c3ccccc3)N1[C@@H]2c1ccc(O)cc1	0.179	-1.02 (inactive)	0.00701 (inactive)	2.25 (inactive)	3.59 (inactive)	0.184	-0.0645	-0.0243	0.0342	0.778	-0.342 (inactive)	-0.0186	1.7 (inactive)	-0.269 (inactive)	2.21 (inactive)	-0.125 (inactive)	-0.0551	0.649 (inactive)	0.547 (inactive)	0.85
O=C(O)[C@H](Cc1ccccc1)n1cc(-c2ccccn2)nn1	0.0676	-0.437 (inactive)	-0.0406 (inactive)	0.688 (inactive)	-0.377 (inactive)	0.303	-0.0645	0.307	0.407	0.506	-0.267 (inactive)	-0.0969	-0.258 (inactive)	-0.431 (inactive)	-0.906 (inactive)	-0.0561 (inactive)	-0.428	-1.61 (inactive)	-0.653 (inactive)	-1.24
C=C1C2CC3C(=C4C(CO[C@@H]4[C@H]4CCCN4S(=O)(=O)c4ccccc4[N+](=O)[O-])C4C(=O)N(C)C(=O)C34)CC2C(=O)N1C (stereo not given in full)	-0.0541	0.985 (inactive)	0.283 (inactive)	3.21 (inactive)	0.769 (inactive)	-0.207	-0.101	0.942	0.107	0.832	-0.523 (inactive)	-0.147	4.07 (inactive)	0.0975 (inactive)	-0.513 (inactive)	-0.0387 (inactive)	0.0973	0.228 (inactive)	0.569 (inactive)	0.751
